The values below come from PubChem BioAssay (NCATS).

Inconclusive results are not listed. Active and inactive are the calls of the source. Calls come from the whole dose curve; as a rule, active = well fitted curve in the direction sought with a large enough effect; inconclusive = small, poorly fitted or top-dose-only effect, or another doubt; inactive = no such curve, though single readings can be large; an effect the other way counts as inactive or inconclusive.

The first experiment can be described thus: qHTS of Nrf2 Activators: LOPAC Validation (AID 624149). Note: 0% is about no effect. The conditions noted are these: Nrf2/ARE reporter cell assay; series mostly up to 46.1 µM; activation: at the top concentration. A digest of the protocol: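 Luminescence read-out of ARE-luciferase activation: AREc32_Fluc cells treated with compounds for 24 hr at 37 deg C, then lysed with Steady-Glo for 30 min at room temperature before reading.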
Background: qHTS replaces the single test concentration by a dilution series.
For the compound `CC(=O)O[C@]1(C(C)=O)CC[C@H]2[C@@H]3C=C(Cl)C4=CC(=O)[C@@H]5C[C@@H]5[C@]4(C)[C@H]3CC[C@@]21C`, the “activation” value is 1.54% (inactive).

For the compound `COc1ccc(Cc2nccc3cc(OC)c(OC)cc23)cc1OC`, the “activation” value is 0.972% (inactive).

As for `C[N+](C)(C)CC(=O)O`, the “activation” value is -0.606% (inactive).

As to `COC(=O)[C@@H]1[C@H]2C[C@H]3c4[nH]c5ccccc5c4CCN3C[C@@H]2CC[C@@H]1O`, the “activation” value is -1.18% (inactive).

`O=c1cc(-c2ccc(O)cc2)oc2cc(O)cc(O)c12`: the “activation” value is 1.44% (inactive).

For the compound `CC1(C)CCC2=C(O1)c1ccccc1C(=O)C2=O`, the “activation” value was -3.12% (inactive).

For `Clc1ccc(C(c2ccc(Cl)cc2)n2cc[n+](CC(OCc3ccc(Cl)cc3Cl)c3ccc(Cl)cc3Cl)c2)cc1` (stereo not drawn), the “activation” value is 0.284% (inactive).

`NC(N)=Nc1nc(CSCC/C(N)=N/S(N)(=O)=O)cs1`: the “activation” value is -1.7% (inactive).

In the case of `O=c1c(-c2ccc(O)cc2)coc2cc(O)ccc12`, the “activation” value was 1.84% (inactive).

`CCN(CC)C(=O)c1ccc(O)c(OC)c1`: the “activation” value is -2.05% (inactive).

Regarding `O=C(NCCN1CCOCC1)c1ccc(Cl)cc1`, the “activation” value is 0.866% (inactive).

In the case of `Clc1ccc(Cn2c(CN3CCCC3)nc3ccccc32)cc1`, the “activation” value is -2.45% (inactive).

As to `CC/C(=C(\c1ccccc1)c1ccc(OCCN(C)C)cc1)c1ccccc1`, the “activation” value was 1.55% (inactive).

Regarding `COc1cccc(-c2cc(=O)c3ccccc3o2)c1N`, the “activation” value is 0.444% (inactive).

As to `CC(C)OC(=O)C(C)(C)Oc1ccc(C(=O)c2ccc(Cl)cc2)cc1`, the “activation” value was -1.61% (inactive).

The next experiment can be described thus: HTS Assay for Allosteric Antagonists of the Human D2 Dopamine Receptor: Hit Validation in HTRF (AID 624455).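 Note: stable D1 dopamine receptor cell line scored for blocking the D1 response; % is set by controls: 0 for no effect and ±100 for the full control effect.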 Particulars: Cells stably expressing D1 dopamine receptor, inhibition mode; series mostly up to 46.1 µM; activity, negative = inhibition: at the top concentration. The gist of the method:
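First, antagonism was screened by calcium flux in a force-coupled, inducible Hek293 Trex D2 line challenged with EC80 dopamine. Hits then went into an HTRF assay in cells stably expressing D1, testing inhibition of the D1 response.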
Background: Time-resolved FRET reads energy transfer from a long-lived donor to a nearby acceptor.
Regarding `CC(=O)O[C@]1(C(C)=O)CC[C@H]2[C@@H]3C=C(Cl)C4=CC(=O)[C@@H]5C[C@@H]5[C@]4(C)[C@H]3CC[C@@]21C`, the “activity, negative = inhibition” value was 4.32% (inactive).

As to `COc1ccc(Cc2nccc3cc(OC)c(OC)cc23)cc1OC`, the “activity, negative = inhibition” value was 9.02% (inactive).

With `C[N+](C)(C)CC(=O)O`, the “activity, negative = inhibition” value is -3.09% (inactive).

For `COC(=O)[C@@H]1[C@H]2C[C@H]3c4[nH]c5ccccc5c4CCN3C[C@@H]2CC[C@@H]1O`, the “activity, negative = inhibition” value is -3.95% (inactive).

As for `O=c1cc(-c2ccc(O)cc2)oc2cc(O)cc(O)c12`, the “activity, negative = inhibition” value was 3.04% (inactive).

For `CC1(C)CCC2=C(O1)c1ccccc1C(=O)C2=O`, the “activity, negative = inhibition” value is -0.507% (inactive).

Regarding `Clc1ccc(C(c2ccc(Cl)cc2)n2cc[n+](CC(OCc3ccc(Cl)cc3Cl)c3ccc(Cl)cc3Cl)c2)cc1` (stereo not drawn), the “activity, negative = inhibition” value is -7.68% (inactive).

Regarding `NC(N)=Nc1nc(CSCC/C(N)=N/S(N)(=O)=O)cs1`, the “activity, negative = inhibition” value was 0.141% (inactive).

For `O=c1c(-c2ccc(O)cc2)coc2cc(O)ccc12`, the “activity, negative = inhibition” value was -5.12% (inactive).

`CCN(CC)C(=O)c1ccc(O)c(OC)c1`: the “activity, negative = inhibition” value is -2.32% (inactive).

As to `O=C(NCCN1CCOCC1)c1ccc(Cl)cc1`, the “activity, negative = inhibition” value was -2.78% (inactive).

Consider `Clc1ccc(Cn2c(CN3CCCC3)nc3ccccc32)cc1`, for which the “activity, negative = inhibition” value is -1.46% (inactive).

Turning to `CC/C(=C(\c1ccccc1)c1ccc(OCCN(C)C)cc1)c1ccccc1`, the “activity, negative = inhibition” value was -5.77% (inactive).

For the compound `COc1cccc(-c2cc(=O)c3ccccc3o2)c1N`, the “activity, negative = inhibition” value is 6.73% (inactive).

With `CC(C)OC(=O)C(C)(C)Oc1ccc(C(=O)c2ccc(Cl)cc2)cc1`, the “activity, negative = inhibition” value is 0.908% (inactive).

The nature of a further experiment: Cytotoxicity counterscreen for NFkB agonists and antagonists (AID 624476). For activity change, negative = cytotoxicity: % is set by controls: 0 for no effect and ±100 for the full control effect.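 Note: cells exposed to compound for 48 hours.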 Note: potency is the fitted concentration of half-maximal effect. The conditions noted are these: NFkB reporter cell line viability counterscreen; series mostly up to 46.1 µM; activity change, negative = cytotoxicity: at the top concentration. (In general: The purpose of a counterscreen is to sort out artefacts and off-target activity.)
Take `O=C(CCCCCCC(=O)Nc1ccccc1)NO`: the Potency was 38.2 µM (active).

Consider `O=C(O)c1ccc(-c2cc3cccnc3c(-c3ccc4nonc4c3)n2)cc1`, for which the “activity change, negative = cytotoxicity” value was -0.0117% (inactive).

Regarding `O=C(Nc1cc(Cl)cc2c1[nH]c1cnccc12)c1cccnc1`, the “activity change, negative = cytotoxicity” value was 2.73% (inactive).

`CC(C)C(=O)Nc1ncc(-c2cc(C(F)F)nn2-c2c(Cl)cccc2Cl)s1`: the “activity change, negative = cytotoxicity” value is -19% (inactive).

As to `COc1cc2ncnc(Nc3ccc(F)c(Cl)c3)c2cc1OCCCN1CCOCC1`, the “activity change, negative = cytotoxicity” value was -75.5% (inactive).

Take `CC(C)(C(=O)NCC(F)(F)C(F)(F)F)C(=O)N[C@@H]1C(=O)Nc2ccccc2-c2ccccc21`: the “activity change, negative = cytotoxicity” value is -0.391% (inactive).

For the compound `COc1ncc(-c2ccc3nccc(-c4ccnnc4)c3c2)cc1NS(=O)(=O)c1ccc(F)cc1F`, the Potency is 1.05 µM (active).

Regarding `COc1cccc2c1CCCC2CCCN1CCN(C2CCCCC2)CC1` (stereo not drawn), the “activity change, negative = cytotoxicity” value was -19.3% (inactive).

With `N#Cc1ccc(NC(=O)Nc2ccccc2Br)c2n[nH]nc12`, the “activity change, negative = cytotoxicity” value is -20.5% (inactive).

Another experiment is described as follows: qHTS Assay for Identification of Small Molecule Agonists for NFkB Signaling Pathway. (AID 624478).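 Note: compounds tested together with TNF alpha at its EC50 of 10 pM; 0% is about no effect.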 The conditions noted are these: NFkB pathway reporter cell assay, agonist mode, cells co-stimulated with 10 pM TNF alpha; series mostly up to 46.1 µM; activation: at the top concentration. A digest of the protocol: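 ME-180 cervical carcinoma, stable NFkB-RE beta-lactamase reporter; 1000 cells/well, overnight attachment; cpd + TNF alpha 10 pM final, 5 h 37 C; LiveBLAzer 2 h RT; FRET 460/530 nm, ex 405 nm.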
Turning to `O=C(CCCCCCC(=O)Nc1ccccc1)NO`, the “activation” value is -1.11% [at 92.2 µM] (inactive).

For the compound `O=C(O)c1ccc(-c2cc3cccnc3c(-c3ccc4nonc4c3)n2)cc1`, the “activation” value was -2.76% (inactive).

In the case of `O=C1Nc2ccc(Cl)cc2C(C#CC2CC2)(C(F)(F)F)O1` (stereo not drawn), the “activation” value was -0.36% [at 92.2 µM] (inactive).

For the compound `O=C(Nc1cc(Cl)cc2c1[nH]c1cnccc12)c1cccnc1`, the “activation” value is 0.822% (inactive).

In the case of `CC(C)C(=O)Nc1ncc(-c2cc(C(F)F)nn2-c2c(Cl)cccc2Cl)s1`, the “activation” value is -1.13% (inactive).

Consider `COc1cc2ncnc(Nc3ccc(F)c(Cl)c3)c2cc1OCCCN1CCOCC1`, for which the “activation” value is -0.107% (inactive).

For `CC(C)(C(=O)NCC(F)(F)C(F)(F)F)C(=O)N[C@@H]1C(=O)Nc2ccccc2-c2ccccc21`, the “activation” value was -0.471% (inactive).

Consider `COc1ncc(-c2ccc3nccc(-c4ccnnc4)c3c2)cc1NS(=O)(=O)c1ccc(F)cc1F`, for which the “activation” value is -0.841% (inactive).

On to `COc1cccc2c1CCCC2CCCN1CCN(C2CCCCC2)CC1` (stereo not drawn), for which the “activation” value was -0.0655% (inactive).
